Bioassay records as filed in PubChem.
Only some compounds are listed: those with a hit (about 21% of all), similar ones and a draw of the others.
Cycloheximide cs: counter-screen for Shiga toxin inhibitors: cycloheximide protein synthesis inhibition. actives 12% (n = 300,000). max response, %. cell reporter, cycloheximide protein synthesis inhibition counterscreen. AID 2314; in the data active means max response mostly above about 13%, no sharp cut-off; inactive means mostly below about 14%; further: read at 38.3 µM for the half of the compounds with a filed dose
Pf growth 48h: inhibits P. falciparum growth in the first generation, 48 h; P. falciparum luciferase growth in erythrocytes, 48 h; Potency, µM (highest dose often 28.7 µM), hits mostly inhibitors; actives 5.9% (n = 310,000); AID 504832
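Erythrocytes infected with P. falciparum carrying an integrated firefly luciferase reporter (2% hematocrit, 0.1% parasitemia final) were exposed to compounds in RPMI 1640 with 0.5% Albumax at 37 C, 5% CO2. Growth inhibition was scored as reduced luminescence.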
Shiga inhibitor: inhibitors of Shiga toxin in Vero cells; actives 9.2% (n = 290,000); inhibition, % at 38.7 µM; Vero cells, Shiga toxin protein synthesis inhibition reporter; in the data active means inhibition mostly above about 28%, no sharp cut-off; inactive means mostly below about 43%
Pf growth 96h: inhibits malaria parasite growth, 96 h. Potency, µM (titrated, usually from 28.7 µM), actives largely listed as inhibitors. P. falciparum luciferase reporter growth, 96 h. actives 6.9% (n = 320,000). AID 504834
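Delayed-death screen, second-generation endpoint: infected erythrocytes, 2% hematocrit, 0.05% parasitemia final; 96 hours at 37 C, 5% CO2; luciferase detection reagent; luminescence decrease equals reduced growth.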
Large screens that a line does not name were inactive. Unless noted, the call rests on the fitted dose curve; in most records, active means well fitted inhibition curve with a large enough effect; inconclusive means small, poorly fitted or top-dose-only effect, or another doubt; inactive means no such curve, though single readings can be large or run the other way.

Cc1ccc2c(c1)C(=O)CC(c1ccc3c(c1)OCCO3)O2 (stereo not given)	Cycloheximide cs 41, Shiga inhibitor 64
CC(=O)c1ccc(N2CCN(C(=S)Nc3cc(C)ccc3C)CC2)cc1	Pf growth 48h 10µM, Pf growth 96h inconclusive
O=S(=O)(Nc1ccc2c(c1)OCCO2)c1c(F)cccc1F	none
Cc1ccc(-n2nc(C)c3c2OC(N)=C(C#N)C3c2cccs2)cc1 (stereo not given)	Cycloheximide cs 16.8
CCOCCCNC(=O)c1cc(Cl)c(NC(=O)C2=C(C)OCCS2)cc1OC	Pf growth 48h inconclusive
CC1(C)Cc2c(sc3c2c(=O)n(-c2cccc(Cl)c2)c(=O)n3CC(N)=O)CO1	Pf growth 96h inconclusive
CC(C)(C)C(=O)CNCC(=O)C(C)(C)C	none
CCCCCN(C(=O)CCC(=O)OCC(=O)Nc1ccc(C)cc1F)c1c(N)n(CCCC)c(=O)[nH]c1=O	none
CCCCn1c(N)c(N(CCC(C)C)C(=O)C2=NN(c3cc(C)ccc3C)C(=O)CC2)c(=O)[nH]c1=O	none (no result: Cycloheximide cs, Shiga inhibitor)
Cc1occc1-c1nnc(SCC(=O)c2ccc(F)cc2)o1	Cycloheximide cs 37, Shiga inhibitor 147 (no result: Pf growth 96h)
CCc1ccc(C(=O)c2cn(CC(=O)Nc3cccc(OC)c3)c3ccc(OC)cc3c2=O)cc1	Pf growth 48h 12µM, Pf growth 96h 2.9µM (no result: Cycloheximide cs, Shiga inhibitor)
Oc1cccc(C(Nc2nccs2)c2ccc3cccnc3c2O)c1 (stereo not given)	Pf growth 48h 3.3µM, Pf growth 96h inconclusive
COc1ccc(C2(c3ccc(OC)cc3)NC(=O)N(CC(=O)Nc3cc(C)ccc3OC)C2=O)cc1	Cycloheximide cs 33, Pf growth 48h inconclusive, Shiga inhibitor 116, Pf growth 96h inconclusive
COc1ccc(-c2cn3cccnc3n2)cc1NC(=O)C(C)Oc1ccccc1 (stereo not given)	Pf growth 48h 13.1µM
S=C(N/N=C/c1ccccc1Cl)Nc1cccc(Cl)c1Cl	none
CCOC(=O)C1=NNC(C(=O)c2ccccc2)C1c1ccc(Cl)cc1 (stereo not given)	none
CN1C[C@@H]2C(c3ccc(C(F)(F)F)cc3)C3(c4cccnc4)CC2(C3)[C@H]1c1ccccc1 (stereo not given in full)	Pf growth 48h 2.33µM, Pf growth 96h 2.94µM
Cc1ccccc1C1CC(=O)Oc2cc(C)c(Br)c(C)c21 (stereo not given)	none (no result: Pf growth 48h, Pf growth 96h)
CCOn1c(=O)c(-c2cc(OC)ccc2OC)[n+]([O-])c2ccccc21	Pf growth 96h inconclusive
O=[N+]([O-])c1ccc(S(=O)(=O)NCC2COc3ccccc3O2)cc1 (stereo not given)	none
O=C(O)c1ccc(N/N=C/c2ccc(-c3cc(Cl)ccc3Cl)o2)cc1	Cycloheximide cs 81, Shiga inhibitor 112
C=CCn1c(SCC(=O)NCC)nnc1-c1cc2c(s1)CCC(CC)C2 (stereo not given)	Cycloheximide cs 42, Shiga inhibitor 94
COc1ccccc1CNC(=O)/C=C/c1ccc(S(=O)(=O)N2CCOCC2)cc1	Pf growth 48h inconclusive, Pf growth 96h 4.65µM
COc1cc(NC(=O)c2cc(-c3ccco3)on2)c(OC)cc1Cl	none
CC(OC(=O)c1ccc([N+](=O)[O-])o1)C(=O)Nc1nc(-c2ccc(F)c(F)c2)cs1 (stereo not given)	none (no result: Cycloheximide cs, Shiga inhibitor)
O=C(COC(=O)c1ccc(Br)o1)NCCc1ccccc1	Pf growth 96h inconclusive
COc1ccc(C2=Nn3c(nnc3-c3ccc(OC)c(OC)c3)SC2)cc1	none (no result: Pf growth 48h, Pf growth 96h)
CCC1SC2=NC(C)=C(C(=O)OCC(C)C)C(/C=C/c3ccccc3OC)N2C1=O (stereo not given)	Pf growth 48h inconclusive, Pf growth 96h 12µM
O=c1[nH]cnc2c1oc1ccccc12	Cycloheximide cs 33.7, Shiga inhibitor 69.8
Cc1occc1C(=O)N/N=C/c1ccc(-c2ccccc2)cc1	Cycloheximide cs 37.0, Shiga inhibitor 75.4
Cc1c(OCC(=O)N(C)C)ccc2c3c(c(=O)oc12)CCCCC3	none
COc1cc(C(=S)N2CCOCC2)ccc1OC(=O)c1cc([N+](=O)[O-])c(C)c([N+](=O)[O-])c1	Pf growth 96h 1.65µM
Oc1ccc(COC2CCN(Cc3ccccc3)C2)c2cccnc12 (stereo not given)	Pf growth 48h 8.3µM, Pf growth 96h 12µM (no result: Cycloheximide cs, Shiga inhibitor)
Cc1ccc(CCNS(=O)(=O)c2cc3c(cc2C)NC(=O)CO3)cc1	none
CCOc1ccc(S(=O)(=O)NCc2ccc3c(c2)OCO3)cc1	Pf growth 48h inconclusive, Pf growth 96h inconclusive (no result: Shiga inhibitor)
O=C(NCc1ccccc1CN1CCCC1)c1cccc(N2CCCC2=O)c1	Pf growth 48h inconclusive, Pf growth 96h 4.1µM (no result: Cycloheximide cs, Shiga inhibitor)
CC(C)(C)OC(=O)NCCCCCNC(=O)c1[nH]cnc1C(=O)NC1CCN(C(=O)OC(C)(C)C)CC1	Pf growth 48h 9.3µM, Pf growth 96h 2.1µM (no result: Cycloheximide cs, Shiga inhibitor)
COC1CC2CCC(C)[C@](O)(O2)C(=O)C(=O)N2CCCCC2C(=O)OC(C(C)CC2CCC(O)C(OC)C2)CC(=O)C(C)/C=C(/C)C(O)C(OC)C(=O)C(C)CC(C)C=CC=C/C=C\1C (stereo not given in full)	Pf growth 48h 3.79µM, Pf growth 96h 1.9µM (no result: Cycloheximide cs, Shiga inhibitor)
Cc1ccc(S(=O)(=O)N2CCN(c3ccc4nnc(-c5ccccc5)n4n3)CC2)cc1	Pf growth 96h inconclusive (no result: Pf growth 48h)
O=c1n(Cc2ccccc2Cl)c2sc3c(c2c2ncnn12)CCCC3	Pf growth 48h inconclusive
Cc1ccc(C(=O)NC2CCCCCC2)cc1N1CCCC1=O	Cycloheximide cs 23, Pf growth 96h inconclusive
COC(=O)c1cccc(N/C=C(\[N+](=O)[O-])S(=O)(=O)c2ccccc2)c1	none
CCc1cc2c(=O)n(CC(=O)NC3CCCCC3)cnc2s1	none
CC(=O)c1c(CSc2ccccc2)oc2ccc(O)c(CN(C)C)c12	Pf growth 48h inconclusive
Cc1cccc(-n2c(SCC(N)=O)nnc2-c2ccco2)c1	Pf growth 48h inconclusive
CC(C)N1CCN(Cc2ccc(-c3ccccc3Cl)o2)CC1CCO (stereo not given)	Pf growth 48h inconclusive, Pf growth 96h inconclusive
COc1ccc(-c2cc(C(=O)Nc3cnn(Cc4ccccc4C)c3)no2)cc1OC	none
COc1ccc(CCn2c(S)nc3ccccc3c2=O)cc1	Cycloheximide cs 29.8, Shiga inhibitor 41.5 (no result: Pf growth 48h)
N#C/C(=C1/CCCCCN1)c1nc2ccccc2s1	Pf growth 96h inconclusive
CN(Cc1ccccc1)C(=O)[C@H](Cc1ccc2ccccc2c1)NC(=O)[C@@H]1C[C@@H](O)CN1C(=O)c1cn(C)c2ccccc12	none (no result: Pf growth 48h, Pf growth 96h)
Fc1ccccc1N1CCN(C(c2ccccn2)c2nnnn2C2CCCCC2)CC1 (stereo not given)	Pf growth 48h 10µM
COc1ccc(NS(=O)(=O)c2cc3c4c(c2)CCN4C(=O)CC3)c(OC)c1	none (no result: Cycloheximide cs, Shiga inhibitor)
CCOC(=O)c1ccccc1NC(=O)CSc1nnc(COc2ccccc2C)n1C	Pf growth 48h 13µM, Pf growth 96h inconclusive
CCn1c(C)[n+](Cc2ccccc2)c2ccc(C(=O)OC)cc21	Pf growth 48h inconclusive
Cc1ccc(NC(=O)c2csc(-c3ccccc3)c2C)cc1	Cycloheximide cs 54, Shiga inhibitor 199
COc1cccc(-c2nc(-c3ccc(NC(=O)Cc4ccccc4OC)cc3)no2)c1	Cycloheximide cs 22, Pf growth 48h inconclusive, Shiga inhibitor 43
CC1=NN(c2ccc(Br)cc2)C(=O)/C1=C/c1ccc(-c2ccccc2C(=O)O)o1	none (no result: Shiga inhibitor)
O=C(COc1cccc(C(F)(F)F)c1)NCC(c1cccs1)N1CCOCC1 (stereo not given)	Pf growth 48h 13µM, Pf growth 96h 15µM (no result: Cycloheximide cs, Shiga inhibitor)
N/C(=N\OC(=O)/C=C/c1ccccc1)c1ccncc1	Cycloheximide cs 21.4, Shiga inhibitor 70.7
CCOCCCn1c(=NC(=O)c2ccc(OC)c(OC)c2)c(C#N)cc2c(=O)n3cccc(C)c3nc21	Pf growth 48h 2.3µM (no result: Pf growth 96h)
Clc1ccc(N=C2SCC3CCCCN23)cc1 (stereo not given)	Cycloheximide cs 70, Shiga inhibitor 77
